Compound activity (PubChem)
Shiga inhibitor: inhibitors of Shiga toxin in Vero cells; Vero cells, Shiga toxin protein synthesis inhibition reporter; inhibition, % at 38.7 µM; 290,000 compounds, 9.2% hits; AID 2315; in the data active means inhibition mostly above about 28%, no sharp cut-off; inactive means mostly below about 43%
Cycloheximide cs: counter-screen for Shiga toxin inhibitors: cycloheximide protein synthesis inhibition; cell reporter, cycloheximide protein synthesis inhibition counterscreen; max response, %; 300,000 compounds, 12% hits; in the data active means max response mostly above about 13%, no sharp cut-off; inactive means mostly below about 14%; further: read at 38.3 µM for the half of the compounds with a filed dose
Tb PYK inh: T. brucei pyruvate kinase inhibition | Q57TT1 | TbPYK enzyme, Kinase-Glo Plus ATP luminescence, 45 min | Potency, µM (top dose mostly 76.8 µM), most hits filed as inhibitors | AID 624173 | 410,000 compounds, 0.12% hits; further: nearly all actives have a fitted effect of over 50% in size
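TbPYK + substrate in 50 mM TEA pH 7.2, 100 mM KCl, 10 mM MgCl2, 0.05% BSA, 0.01% Tween-20; cpd pinned; ADP 130 uM final; 45 min RT; Kinase-Glo Plus 10 min; luminescence endpoint.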
LmPK inh: blocks Leishmania mexicana pyruvate kinase activity; Q27686; purified LmPK, Kinase-Glo ATP luminescence, 1 h; Potency, µM (top dose mostly 57.5 µM), actives largely listed as inhibitors; 290,000 compounds, 0.37% hits; AID 1721
Target sequence (Q27686 whole entry, looked up): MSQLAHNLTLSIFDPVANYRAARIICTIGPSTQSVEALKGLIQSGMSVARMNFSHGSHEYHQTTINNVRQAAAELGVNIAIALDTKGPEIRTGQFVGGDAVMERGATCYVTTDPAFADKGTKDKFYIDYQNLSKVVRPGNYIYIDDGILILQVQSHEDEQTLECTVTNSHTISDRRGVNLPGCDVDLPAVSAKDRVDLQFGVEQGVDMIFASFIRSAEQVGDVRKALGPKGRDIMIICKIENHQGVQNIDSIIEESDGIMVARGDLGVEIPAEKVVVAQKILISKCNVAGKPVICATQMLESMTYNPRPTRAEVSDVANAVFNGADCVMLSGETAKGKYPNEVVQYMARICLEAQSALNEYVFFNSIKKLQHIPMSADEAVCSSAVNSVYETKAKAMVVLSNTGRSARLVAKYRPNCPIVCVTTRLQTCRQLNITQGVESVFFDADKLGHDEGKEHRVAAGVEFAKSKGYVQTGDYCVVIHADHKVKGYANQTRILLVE
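Pyruvate kinase activity monitored as ATP production (luciferase luminescence). Conditions: 0.1 nM enzyme, 0.5 mM PEP, 0.1 mM ADP, 1 h, RT; normalized against uninhibited and no-enzyme wells.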
RE007 growth inh: less growth of the S. pombe RE007 Vpr strain | S. pombe RE007 Vpr strain, BacTiter-Glo ATP luminescence, 24 h | AID 651644 | Potency, µM (highest dose often 92.2 µM), usual class: inhibitors | 360,000 compounds, 0.21% hits; active means well fitted falling curve with a large enough effect; inconclusive means small, poorly fitted or top-dose-only effect; inactive means no such curve, though single readings can be large or run the other way; further: nearly all actives have a fitted effect of over 50% in size
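Fission yeast strain RE007, carrying one chromosomally integrated HIV-1 vpr copy, was seeded at OD 0.01 in PMG+AL medium with 23 nL pinned compound. After 24 h at 30 °C and 99% humidity, viability was read by BacTiter-Glo luminescence.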
FBPA Giardia inh: Giardia lamblia aldolase inhibition | purified Giardia FBPA | A8B2U2 | Potency, µM (top dose mostly 59.6 µM), most hits filed as inhibitors | 290,000 compounds, 0.71% hits | AID 2451; further: nearly all actives have a fitted effect of over 55% in size
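Giardia FBPA (40 nM reagent) was preincubated 10 min at RT with compound (up to 57.5 uM final), then substrate plus GAPDH/TPI/NAD/arsenate coupling system with diaphorase/resazurin was added; resorufin fluorescence (525/598 nm) was read after 20 min.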
A number is an active result; n = inactive; u = inconclusive; x = not tested or not shown; ! = a repeat was not active. Many of the other results were omitted from the sample, so hits are more common in it than they were. Unless noted, the call rests on the fitted dose curve; in most records, active means well fitted curve in the direction sought with a large enough effect; inconclusive means small, poorly fitted or top-dose-only effect, or another doubt; inactive means no such curve, though single readings can be large; an effect the other way counts as inactive or inconclusive.

SMILES	Shiga inhibitor	Cycloheximide cs	Tb PYK inh	LmPK inh	RE007 growth inh	FBPA Giardia inh
COc1ccc2[nH]c3c(c2c1)CNCC3	x	x	n	x	n	x
COC(=O)c1ccc(C(=O)OCc2nc3cc4ccccc4cc3[nH]2)cc1	14.1	29.5	n	n	n	n
O=C(NCc1ccc(Cl)cc1)C(=O)NCC(c1ccc2c(c1)OCO2)N1CCOCC1 (stereo not given)	x	x	n	x	x	x
C/C(=N\n1nnnc1Nc1ccccc1)c1ccc(N)cc1	n	26	x	n	x	n
Cc1cc(OCCN2CCOCC2)ccc1C(C)C	59.7	48.4	n	n	n	n
Nc1nonc1C(=O)NCCNc1ccc([N+](=O)[O-])cc1	n	n	n	n	n	n
Cc1cccc(N(C)S(=O)(=O)c2c[nH]c3ccc([N+](=O)[O-])cc23)c1	n	n	n	n	n	x
CN(C)c1ccc(C(=O)C(=O)c2ccccc2)cc1	66.7	48.7	n	n	n	n
N#CCSc1nc2[nH]ncc2c(=O)n1-c1ccccc1Br	n	n	n	11.2µM	n	n
COc1ccc(S(=O)(=O)n2ccc(-c3ccc(OCCN(C)c4ccccn4)cc3)n2)cc1	n	n	n	n	n	n
Cc1nc(NC(=O)/C=C/c2ccc(F)cc2)sc1C(=O)N(C)C	n	n	n	n	n	n
Cc1c(NC(=S)NC(=O)Cc2ccccc2)cccc1C(=O)O	n	n	n	n	n	n
O=C(O)c1ccc(/C=N/Nc2cccc(C(F)(F)F)c2)cc1	120.4	56.4	n	n	n	n
O=C(CSCc1ccco1)c1cccs1	82	39	n	n	u	n
O=C(Nc1ccc(N2CCCCC2)cc1)c1ccc2c(c1)OCCO2	75.4	34.9	n	n	n	n
O=C(CN1CCCc2ccccc21)N/N=C/c1c(O)ccc2ccccc12	48	34	n	n	n	n
COc1ccc(C2=C/C(=C\c3cccc(OC(C)=O)c3)C(=O)O2)cc1	n	24	n	n	n	n
CCOc1ccccc1C1C(C(=O)Nc2ccccc2)=C(C)Nc2nc(-c3ccccc3)nn21 (stereo not given)	x	x	n	x	x	x
O=C(CNC(=O)c1ccc2c(c1)OCO2)NCCOc1ccc(Cl)cc1	x	x	n	x	n	x
COC(=O)CC1Oc2ccc(C)cc2-n2cc(-c3ccc(F)cc3)nc21 (stereo not given)	x	x	n	x	x	x
O=C(CNc1cccc(S(=O)(=O)N2CCOCC2)c1)N1CCc2ccccc21	45	10	n	n	n	n
COc1ccc(NC(=O)NCCCN2CCc3ccccc3C2)cc1	n	n	n	n	n	u
O=C(NCc1ccccc1)c1nc(-c2cccs2)no1	n	n	n	n	u	n
O=Cc1ccc(-c2cccs2)s1	x	x	n	x	n	x
Cc1nn(C)cc1CN(C)C(=O)CCc1nnc(CCC2CCCCC2)o1	n	11	n	n	n	n
SMILES	Shiga inhibitor	Cycloheximide cs	Tb PYK inh	LmPK inh	RE007 growth inh	FBPA Giardia inh
O=C(Nc1cccc(F)c1)Nc1ccc2c(c1)OCO2	85	59	n	n	n	n
Cc1ccccc1OCC(=O)NCCNC(=O)c1ccccn1	n	n	n	n	n	n
O=C1CC(C(=O)N2CCc3ccccc32)CN1c1ccc(F)cc1 (stereo not given)	n	n	n	n	n	n
CCc1nc(SCc2ccc(OCC(C)C)cc2)n[nH]1	58	32	n	n	n	n
CCCC(=O)NC(=S)Nc1ccc(N2CCOCC2)c(Cl)c1	43.6	19.0	n	n	n	n
COc1cccc(C(=O)CSc2nnnn2C)c1	n	n	n	n	n	n
CCC(=O)c1ccc(OCCN2CCOCC2)cc1	n	n	n	n	n	n
Cc1nnc(SCC(=O)c2ccc(C(C)C)cc2)s1	74	31	n	n	n	n
O=[N+]([O-])c1cc(-c2nc(-c3ccccc3)no2)ccc1NCc1cccnc1	x	x	n	x	x	x
Cc1ccc(NC(=O)COc2ccc(C(=O)NCCc3ccccc3)cc2)cc1	x	x	n	x	n	x
COc1cc(/C=N/OCC(=O)Nc2cc(C)on2)ccc1OCc1ccccc1	104	18	n	n	n	n
O=C(CSc1ncnc2c1oc1ccccc12)Nc1cccc(Cl)c1	n	9.2	n	n	n	n
c1ccc(-c2cc3n(c2)CCc2ccccc2-3)cc1	49	15	n	n	n	n
O=C(COC(=O)c1cccc2c1C(=O)c1ccccc1C2=O)NC1CCCCC1	n	n	n	n	n	n
Cc1ccsc1C(=O)Nc1ccc(S(=O)(=O)N2CCOCC2)cc1	x	x	n	x	n	x
O=[N+]([O-])c1cc2c(c(CSc3ncccn3)c1)OCOC2	n	21.3	n	n	n	n
ClCCNc1nc2ccc(Cl)cc2[nH]1	n	18.7	n	n	n	n
COc1ccc2oc(C(=O)NC3CCCCC3)c(C)c2c1	114	47	n	n	n	x
Cn1c(=O)[nH]c2cc(-c3noc(-c4ccc(F)cc4)n3)ccc21	x	x	n	x	x	x
COC(=O)c1oc2ccc(OC)cc2c1N	63	28	n	n	n	n
CCc1ccc(N2C(=O)CS(=O)(=O)C23C(=O)N(Cc2ccccc2)c2ccccc23)cc1 (stereo not given)	x	x	n	x	x	x
COc1ccc(Br)c(-c2nc(CS(=O)(=O)c3ccc(F)cc3)no2)c1	37	20	n	n	n	n
COc1ccc(C(=O)NN/C(C)=C/C(=O)c2ccccc2)cc1	n	11	n	n	n	n
O=C(c1cc(COc2c(F)cccc2F)on1)N1CCc2ccccc2C1	52	n	n	n	n	n
CCOC(=O)c1c(C)c(C(=O)Nc2ccc3c(c2)OCCO3)c(C)n1C	55.3	21.6	n	n	n	n
SMILES	Shiga inhibitor	Cycloheximide cs	Tb PYK inh	LmPK inh	RE007 growth inh	FBPA Giardia inh
Cc1ccc(C(=O)NCC(C)(C)O)cc1	n	n	n	n	n	n
O=C(c1cc2cc(Cl)ccc2[nH]1)N1CCN(Cc2ccc3c(c2)OCO3)CC1	n	13	n	n	n	u
CC(=O)Nc1ccc(/C=C/c2nc3ccccc3[nH]c2=O)cc1	n	n	n	n	n	n
CN1CCN(C(=O)c2cc3cc(Cl)ccc3[nH]2)CC1	n	12!	n	n	n	n
CC(C)c1ccc(O)c(NC(=S)NC(=O)c2ccc3c(c2)OCO3)c1	98.5	53.5	n	n	n	x
Cc1ccc(C(=O)c2coc3ccc(OCC(=O)O)cc23)cc1	35	22	n	n	n	n
Cc1ccc(NC(=O)c2cc(-c3cccs3)on2)cc1C	170	57	n	n	n	n
N/C(=N\OC(=O)c1cc(Cl)ccc1Cl)c1ccccn1	64	25	n	n	n	n
